The text below walks through data of PubChem BioAssay (NCATS).

Several values for one entry are separate records, joined by “and”; a condition that tells them apart may be missing. Equal entries are not always repeated. Inconclusive results are not listed. Activity calls are given as the source filed them. Unless noted, the call rests on the fitted dose curve; in most records, active means well fitted curve in the direction sought with a large enough effect; inconclusive means small, poorly fitted or top-dose-only effect, or another doubt; inactive means no such curve, though single readings can be large; an effect the other way counts as inactive or inconclusive.

The target of experiment [1] is Nuclear receptor ROR-gamma (Homo sapiens) (UniProt P51449). In words: qHTS assay for small molecule antagonists of the retinoid-related orphan receptor gamma (ROR-gamma) signaling pathway (AID 651802).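 Further: luciferase reporter luminescence driven by ROR response element; on the % scale 0 is the no-effect control and ±100 the full control effect; nearly all actives have a fitted effect of over 60% in size.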 In a few lines:
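Luminescence (One-Glo, 30 min RT) measured 16 h after compound addition and doxycycline induction at 37C. Reporter: RORE-luciferase under TET-inducible ROR-gamma in CHO cells.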
A general note: In qHTS, concentration-response curves come from the screen itself.

In experiment [2] the target is Arylsulfatase A (Homo sapiens) (UniProt P15289). In words: qHTS screen for enhancers of Arylsulfatase A (ASA1): LOPAC Validation Assay (AID 720538). In outline:
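MLD patient fibroblasts (SV40, ASA-I179S), 1536-well; adhere 6 hrs; cpd 48h, 37 degree C, 5% CO2; pNCS 0.5mM final in lysis buffer, 14h RT; stop 1N NaOH final; fluor. Ex525/Em598.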

The nature of experiment [3]: qHTS for compounds that reverse cellular toxicity of Amyloid beta (A-beta) peptide in yeast: LOPAC Validation Assay (AID 720559).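 Further: plate controls were DMSO for no effect and equimolar ferric chloride plus clioquinol rescue for full effect.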 In a few lines:
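Medium dispensed, compounds pinned, A-beta yeast suspension added; plates held at 30 C for 48 hr; absorbance measured at 600 nm to gauge growth; values scaled between DMSO and FeCl3/clioquinol (equimolar) controls.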

The nature of experiment [4]: qHTS for Activators of Parkin Expression: LOPAC Validation Assay (NLuc Reporter) (AID 720572). In outline:
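Cells harboring the Parkin-promoter coincidence reporter were treated for 24 h at seven concentrations. NLuc output was measured sequentially after the FLuc channel and scaled between DMSO and positive control values.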

A short description of experiment [5]: qHTS for Activators of Parkin Expression: LOPAC Validation Assay (FLuc Reporter) (AID 720573; further: potency means the concentration at half of the fitted maximal effect). In outline:
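Cells seeded, 24 h; compounds pinned, 7-pt dose response; 24 h at 37 C/5% CO2; volume reduced; FLuc reagent 10 min RT; luminescence read. Normalization: DMSO = 0, positive control = 100%.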

Experiment [6] is described as follows: qHTS assay for small molecule agonists of the antioxidant response element (ARE) signaling pathway measured by Nrf2-dependant transcriptional activity (AID 720636; active means well fitted curve in the direction sought with a large enough effect in the repeat runs; an effect the other way counts as inactive or inconclusive;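 further: HepG2 cells with an ARE-driven luciferase reporter; % of control where 0% means no effect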). In outline:
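Nrf2-dependent transcription is measured in ARE-luc HepG2 cells: compound is applied for 16 hr at 37 C after a 6 hr attachment period, and luciferase activity is quantified by luminescence using ONE-Glo.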

Experiment [7] in a line: qHTS assay for small molecule antagonists of the retinoid-related orphan receptor gamma (ROR-gamma) signaling pathway - cell viability counter screen (AID 720652; active means well fitted curve in the direction sought with a large enough effect in the repeat runs; an effect the other way counts as inactive or inconclusive;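 further: compound exposure lasted 16 hr before ATP read; on the % scale 0 is the no-effect control and ±100 the full control effect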). In a few lines: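 Cytotoxicity counter screen: intracellular ATP (CellTiter-Glo luminescence) measured in the doxycycline-induced CHO RORE-luciferase reporter line after 16 hr compound exposure at 37 C, 5% CO2.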

Experiment [8] in a line: qHTS assay for small molecule agonists of the antioxidant response element (ARE) signaling pathway measured by Nrf2-dependant transcriptional activity - cell viability counter screen (AID 720653; active means well fitted curve in the direction sought with a large enough effect in the repeat runs; an effect the other way counts as inactive or inconclusive; further: potency means the concentration at half of the fitted maximal effect; on max response: on the % scale 0 is the no-effect control and ±100 the full control effect). Conditions: ARE-bla HepG2 viability, CellTiter-Glo ATP luminescence, 16 h; max response: stronger effect = lower value. In outline:
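ARE-bla HepG2 cells (2,000/well) rested 5 hrs at 37C/5% CO2, then exposed to compounds in DMSO for 16 hrs. Viability was read in the same wells as intracellular ATP by luminescence, 30 min at room temperature after reagent addition.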

Experiment [9] has as its target T1, Hexokinase-4 (Homo sapiens) + Glucokinase regulatory protein (Homo sapiens) (UniProt P35557+Q14397). In words: qHTS assay for inhibitors of recombinant human GCK-GKRP interaction: Diaphorase-coupled assay (AID 743205). In outline:
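25 mM Hepes pH 7.6, 5 mM glucose, 0.4 mM ATP, 4 U/ml G6PDH; 10 nM each GST-GCK/FLAG-GKRP. Kinetic fluorescence read, 1/min × 30 min. Normalized: DMSO ± enzyme = max/min.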

For experiment [10], the target named is T1, Hexokinase-4 (Homo sapiens) + Glucokinase regulatory protein (Homo sapiens). Briefly: qHTS assay for inhibitors of recombinant human GCK-GKRP interaction: ADP-Glo assay (AID 743206).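 Further: plate controls were DMSO plus enzyme for no effect and no enzyme for full effect.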 In a few lines:
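Pin-transferred compounds meet a 15 nM GST-GCK/15 nM FLAG-GKRP/2 uM S6P mix (dispense concentrations). ATP is then added to 0.4 mM final with 5 mM glucose, and the reaction runs 60 min at room temperature. ADP is quantified luminescently.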

For experiment [11] the target is unchanged. Briefly: qHTS assay for inhibitors of recombinant human GCK-GKRP interaction: HTRF assay (AID 743207).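 Further: 0% = DMSO with GCK present and -100% = DMSO wells lacking GCK.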 In a few lines:
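5 nM GST-GCK + 5 nM FLAG-GKRP + 2 uM S6P, pH 7.1 buffer (25 mM Hepes, 2 mM MgCl2, 25 mM KCl, 1 mM DTT, Tween/BSA); pin-transferred cpd; anti-FLAG XL665/anti-GST K; 60 min RT; HTRF.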

Experiment [12] can be described thus: qHTS Assay for Identifying Gametocytocidal Compounds (AID 743244).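 Further: on the % scale 0 is the no-effect control and ±100 the full control effect; actives lower the fluorescent signal which means gametocytes are killed.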 Conditions: P. falciparum 3D7 stage III-V gametocytes, alamarBlue, 72 h; max response: stronger effect = lower value. In a few lines: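 In this qHTS viability screen, late-stage 3D7 gametocytes are incubated with compound for 72 h, then with alamarBlue for 24 h; reduced resorufin fluorescence marks killing.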

Experiment [13] can be described thus: qHTS assay for cell viability of HEK293 cells (AID 743288). Further: on the % scale 0 is the no-effect control and ±100 the full control effect; nearly all actives have a fitted effect of over 50% in size. Conditions: ATP luminescence (CellTiter-Glo), 18 h; max response: stronger effect = lower value. In a few lines:
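Viable-cell counts were inferred from luciferase-based ATP content in HEK293 cells seeded at 2,000/well, pre-incubated ≥5 h, then dosed with DMSO-solubilised compounds for 18 h at 37 C.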

Experiment [14] in a line: qHTS assay for cell viability of the p53RE-bla HCT-116 cell line (AID 743292). Further: nearly all actives have a fitted effect of over 55% in size. Further: potency means the concentration at half of the fitted maximal effect. In outline: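 ATP-based luminescence, 16 h compound exposure at 37 C, p53RE-bla HCT-116 cells at 4,000/well.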
The nature of experiment [15]: qHTS profiling of the MIPE4 collection as inhibitors of Plasmodium falciparum (3D7) proliferation (AID 743344; call rule not given here;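 further: scaled between DMSO vehicle wells and 0.29 µM artemisinin as full inhibition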). Conditions: P. falciparum 3D7 in erythrocytes, SYBR Green DNA fluorescence, 72 h; at 28.5 µM (top of the series) unless noted. In a few lines:
(§1)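 Parasite DNA was quantified by SYBR Green I fluorescence (ex 485, em 535 nm) after overnight lysis in saponin/Triton buffer at room temperature. Cultures at 0.3% parasitemia and 2.5% hematocrit were first exposed to compound for 72 h at 37 C; signals were normalised to artemisinin (0.29 uM) and vehicle wells.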

Experiment [16] in a line: qHTS for small molecule inhibitors of Yes1 kinase: Counter Assay (AID 686950).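 Further: no kinase present so only ADP-Glo detection of a fixed ADP amount is tested; luminescence from ADP-Glo reporting ADP in a fixed ATP and ADP mixture; 0% = DMSO wells with ATP plus ADP and -100% = ATP-only wells without ADP.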 In a few lines: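 Measuring interference with ADP-Glo, the assay ran 60 min at room temperature on an ATP/ADP mix lacking enzyme. Values were normalized to ATP-plus-ADP (maximum) and ATP-only (minimum) DMSO controls.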
Experiment [17] addresses Tyrosine-protein kinase Yes (Homo sapiens) (UniProt P07947). Briefly: qHTS for small molecule inhibitors of Yes1 kinase: Primary Screen (AID 686947).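 Further: plate controls were DMSO with enzyme for no effect and no-enzyme DMSO wells for full effect; nearly all actives have a fitted effect of over 60% in size.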 In outline: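 ADP-Glo luminescence reports ADP formed by 4 nM Yes1 phosphorylating poly(E4Y) (0.3 mg/mL) with 0.1 mM ATP for 60 min at room temperature, following 20 min compound preincubation; normalised between DMSO wells with and without enzyme.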

Experiment [18] can be described thus: qHTS profiling for inhibitors of Plasmodium falciparum (3D7) proliferation (AID 743322).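 Further: infected erythrocytes exposed to compound for 72 h before lysis; 100% = DMSO vehicle wells and 0% = 0.29 µM artemisinin.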 Conditions: P. falciparum 3D7 proliferation. In outline:
as §1

The nature of experiment [19]: qHTS profiling for inhibitors of Plasmodium falciparum (DD2) proliferation (AID 743323; call rule not given here). Conditions: lower = more inhibition. In outline:
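P. falciparum Dd2-infected erythrocytes (0.3% parasitemia, 2.5% hematocrit) exposed 72 h at 37 C, 5% CO2. Lysis with SYBR Green, overnight at room temperature, fluorescence 485/535 nm; normalized to 0.29 uM artemisinin and DMSO.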

Experiment [20] can be described thus: qHTS profiling for inhibitors of Plasmodium falciparum (HB3) proliferation (AID 743324).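 Further: 100% = DMSO vehicle wells and 0% = artemisinin-treated control wells.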 Conditions: Plasmodium falciparum HB3 blood-stage proliferation. In outline:
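SYBR Green fluorescence (485 ex/535 em) of lysed cultures, incubated overnight at room temperature in the dark, quantifies parasite DNA. Infected erythrocytes at 0.3% parasitemia and 2.5% hematocrit were exposed 72 h; values normalized to DMSO and 0.29 uM artemisinin controls.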

Sequence of Arylsulfatase A (Homo sapiens) (P15289 whole entry, looked up): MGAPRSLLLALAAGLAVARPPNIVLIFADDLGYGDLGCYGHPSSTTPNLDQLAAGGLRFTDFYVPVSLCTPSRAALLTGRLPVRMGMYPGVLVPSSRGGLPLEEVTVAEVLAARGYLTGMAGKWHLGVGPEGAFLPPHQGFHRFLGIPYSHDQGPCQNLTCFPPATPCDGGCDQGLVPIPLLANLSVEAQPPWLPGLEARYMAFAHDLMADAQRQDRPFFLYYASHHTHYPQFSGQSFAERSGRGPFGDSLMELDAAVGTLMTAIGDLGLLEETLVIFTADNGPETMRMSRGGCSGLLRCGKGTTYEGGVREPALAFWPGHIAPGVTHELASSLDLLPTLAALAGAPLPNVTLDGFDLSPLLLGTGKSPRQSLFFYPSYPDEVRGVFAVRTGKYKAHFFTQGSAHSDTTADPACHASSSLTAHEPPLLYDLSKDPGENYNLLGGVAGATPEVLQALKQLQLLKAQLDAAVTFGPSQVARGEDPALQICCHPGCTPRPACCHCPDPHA
T1 sequence (P35557 whole entry, looked up): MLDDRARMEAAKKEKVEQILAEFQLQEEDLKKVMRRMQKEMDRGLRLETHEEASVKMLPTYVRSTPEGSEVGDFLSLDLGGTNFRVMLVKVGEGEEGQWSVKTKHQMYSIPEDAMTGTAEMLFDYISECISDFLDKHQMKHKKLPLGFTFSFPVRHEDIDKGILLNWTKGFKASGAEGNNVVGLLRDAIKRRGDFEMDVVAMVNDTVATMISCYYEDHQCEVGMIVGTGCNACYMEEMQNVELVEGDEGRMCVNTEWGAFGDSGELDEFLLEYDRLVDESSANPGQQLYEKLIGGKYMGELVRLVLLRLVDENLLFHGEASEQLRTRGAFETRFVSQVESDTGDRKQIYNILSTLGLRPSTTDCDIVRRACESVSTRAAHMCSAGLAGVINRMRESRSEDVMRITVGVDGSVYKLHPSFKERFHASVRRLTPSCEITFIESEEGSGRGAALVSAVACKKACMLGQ
T1 sequence (Q14397 whole entry, looked up): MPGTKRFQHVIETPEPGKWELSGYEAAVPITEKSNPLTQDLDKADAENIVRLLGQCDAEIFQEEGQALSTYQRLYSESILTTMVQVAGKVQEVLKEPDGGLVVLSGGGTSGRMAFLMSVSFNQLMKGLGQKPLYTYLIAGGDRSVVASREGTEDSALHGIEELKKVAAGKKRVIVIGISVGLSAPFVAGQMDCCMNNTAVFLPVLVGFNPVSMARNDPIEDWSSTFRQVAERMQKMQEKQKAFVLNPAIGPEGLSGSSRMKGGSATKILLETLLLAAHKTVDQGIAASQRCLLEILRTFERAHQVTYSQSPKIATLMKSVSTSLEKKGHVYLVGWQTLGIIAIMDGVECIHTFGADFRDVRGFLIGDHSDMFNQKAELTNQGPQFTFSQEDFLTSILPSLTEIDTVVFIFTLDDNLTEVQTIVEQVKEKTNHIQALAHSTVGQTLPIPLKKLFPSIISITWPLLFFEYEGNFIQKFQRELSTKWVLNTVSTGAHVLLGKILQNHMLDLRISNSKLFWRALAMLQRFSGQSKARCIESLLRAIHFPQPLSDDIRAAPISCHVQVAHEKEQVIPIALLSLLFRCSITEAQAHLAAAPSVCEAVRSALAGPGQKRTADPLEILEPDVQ
Sequence of Nuclear receptor ROR-gamma (Homo sapiens) (P51449 whole entry, looked up): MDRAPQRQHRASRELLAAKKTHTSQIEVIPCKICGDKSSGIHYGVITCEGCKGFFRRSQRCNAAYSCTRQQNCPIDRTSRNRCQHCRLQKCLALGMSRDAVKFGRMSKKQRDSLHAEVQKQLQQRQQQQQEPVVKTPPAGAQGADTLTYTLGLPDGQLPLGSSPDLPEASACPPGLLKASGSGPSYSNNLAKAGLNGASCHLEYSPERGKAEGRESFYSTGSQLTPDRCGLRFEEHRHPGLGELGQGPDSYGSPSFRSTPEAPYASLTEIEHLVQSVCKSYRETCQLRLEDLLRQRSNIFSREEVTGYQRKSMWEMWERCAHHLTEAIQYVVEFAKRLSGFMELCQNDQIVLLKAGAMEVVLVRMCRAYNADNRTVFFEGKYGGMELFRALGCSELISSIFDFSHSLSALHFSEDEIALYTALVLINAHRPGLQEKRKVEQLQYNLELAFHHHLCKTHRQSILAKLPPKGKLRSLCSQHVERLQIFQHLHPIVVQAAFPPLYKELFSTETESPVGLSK
Sequence of Tyrosine-protein kinase Yes (Homo sapiens) (P07947 whole entry, looked up): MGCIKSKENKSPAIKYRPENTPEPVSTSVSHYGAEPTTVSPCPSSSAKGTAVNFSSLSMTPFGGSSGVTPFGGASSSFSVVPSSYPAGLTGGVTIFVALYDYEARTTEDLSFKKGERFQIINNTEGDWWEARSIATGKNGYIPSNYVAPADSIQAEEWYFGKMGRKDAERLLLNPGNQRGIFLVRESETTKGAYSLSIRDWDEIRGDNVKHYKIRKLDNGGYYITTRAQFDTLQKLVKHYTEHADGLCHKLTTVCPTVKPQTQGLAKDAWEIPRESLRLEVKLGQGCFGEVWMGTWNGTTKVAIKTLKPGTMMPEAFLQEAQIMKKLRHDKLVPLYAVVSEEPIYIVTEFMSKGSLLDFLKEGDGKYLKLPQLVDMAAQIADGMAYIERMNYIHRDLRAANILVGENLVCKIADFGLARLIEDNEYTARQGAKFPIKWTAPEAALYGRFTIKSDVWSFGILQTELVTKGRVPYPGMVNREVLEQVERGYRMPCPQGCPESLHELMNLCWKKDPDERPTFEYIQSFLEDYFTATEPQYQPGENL

For the molecule `Cn1c(=O)c2c(ncn2C)n(C)c1=O`, the Potency result in [1], in experiment [2], in experiment [5], in experiment [7], in [9] and in [10] was “inactive” throughout. Further, the Potency entry in experiment [11] and in experiment [14] was “inactive” each time. The result in experiment [3], in [4] and in experiment [6] was inactive. Further, the max response in experiment [8] is 6.29% (inactive) and 2.32% (inactive); in [12] it was -4.77% (inactive) and 11.8% (inactive); in experiment [13], 0.413% (inactive) and -8.15% (inactive). This molecule had a parasite growth, % of DMSO control in [15] of 91.2%.
As for `NS(=O)(=O)c1cc2c(cc1Cl)NCNS2(=O)=O`, the Potency result in experiment [1], in experiment [2], in experiment [5], in [7], in experiment [9] and in [10] was “inactive” each time. For the same molecule, the Potency entry in [11] and in [14] was “inactive” each time. Besides, the molecule was classed as inactive in experiment [3], in [4] and in experiment [6]. Besides, the max response in experiment [8] was 0.152% (inactive) and 15.5% (inactive); in [12] it was 6.34% (inactive) and 16.2% (inactive); in experiment [13], -3.61% (inactive) and 2.79% (inactive). The molecule further returned a parasite growth, % of DMSO control in experiment [15] of 53.2%.
Consider `Nc1ccn([C@H]2CC[C@@H](CO)O2)c(=O)n1`, for which the Potency entry in [1], in experiment [2], in experiment [5], in [7], in experiment [9] and in [10] was “inactive” throughout. Besides, the Potency result in [11] and in [14] was “inactive” throughout. For the same molecule, the molecule was called inactive in experiment [3], in [4] and in experiment [6]. The max response in experiment [8] was -1.33% (inactive) and -0.56% (inactive); in [12], -9.19% (inactive) and 7.53% (inactive); in experiment [13], 3.55% (inactive) and 2.55% (inactive).
As to `CN(Cc1cnc2nc(N)nc(N)c2n1)c1ccc(C(=O)N[C@@H](CCC(=O)O)C(=O)O)cc1`, the Potency entry in experiment [2], in experiment [5], in [9], in [10] and in experiment [11] was “inactive” throughout. The result in [3], in [4] and in experiment [6] was inactive. In addition, the Potency was 0.0447 µM (active) in [8] and 0.282 µM (active) in experiment [14]. For the same molecule, the max response in experiment [12] is -2.41% (inactive) and 9.8% (inactive).
With `O=c1[nH]cc(F)c(=O)[nH]1`, the Potency entry in experiment [1], in experiment [5], in experiment [7], in experiment [9], in experiment [10] and in experiment [11] was “inactive” in each case. The Potency entry in [14] was “inactive”. For the same molecule, the molecule was classed as inactive in experiment [4] and in [6]. The max response in [8] was -3.42% (inactive); in experiment [12] it was 14.8% (inactive) and 3.27% (inactive); in experiment [13], -0.211% (inactive).
With `O=c1c(-c2ccc(O)cc2)coc2cc(O)cc(O)c12`, the Potency result in [1], in [2], in [9], in [10], in experiment [11] and in experiment [14] was “inactive” throughout. The result in experiment [16] and in experiment [3] was inactive. Further, the Potency in experiment [5] was 8.2 µM (active). Also, the max response in experiment [8] was 0.177% (inactive) and -1.16% (inactive); in experiment [12], 20.7% (inactive) and 7.37% (inactive); in experiment [13], -13% (inactive) and -14.1% (inactive). Also, the parasite growth, % of DMSO control in experiment [15] amounted to 72.2%.
On to `Cc1ccc(-c2cc(C(F)(F)F)nn2-c2ccc(S(N)(=O)=O)cc2)cc1`, for which the Potency result in experiment [17] and in [14] was “inactive” throughout. Besides, the result in experiment [16] and in experiment [6] was inactive. In addition, the max response was -0.182% (inactive) in experiment [8]; 2.3% (inactive) and -2.23% (inactive) in [12]; -4.48% (inactive) in experiment [13]. Besides, the remaining parasite growth % (stronger effect = lower value) in [18] (at 28.7 µM (top of the series)) is 17.6%; in experiment [18] (at 57.5 µM (top of the series)), 11.7%. For the same molecule, the values for the activity, percent of control in [19] (at 28.7 µM (top of the series)) and in experiment [19] (at 57.5 µM (top of the series)) were 45.8% and 21.2%, respectively. In addition, the remaining proliferation (% of control), lower = more inhibition in experiment [20] (at 28.7 µM (top of the series)) came out at 12.9%; in experiment [20] (at 57.5 µM (top of the series)), 16%.
